This note sets out measurements from PubChem BioAssay (NCATS).

Values without a mark were called inactive. Inconclusive results are not listed. Active and inactive are the calls of the source. Unless noted, the call rests on the fitted dose curve; in most records, active means well fitted curve in the direction sought with a large enough effect; inconclusive means small, poorly fitted or top-dose-only effect, or another doubt; inactive means no such curve, though single readings can be large; an effect the other way counts as inactive or inconclusive.

The nature of experiment [1]: AP1 Signaling Pathway (AID 357; active means well fitted curve in either direction with a large enough effect, not every such curve was filed as active;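 further: ME-180 reporter cells stimulated with EGF at its EC50 level; on the % scale 0 is the no-effect control and ±100 the full control effect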). The following applies: ME-180 AP-1-bla reporter, EGF-induced, beta-lactamase ratio, 5 h; at 7.69 µM (top of the series) unless noted. In a few lines:
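Modulation of EGF-driven AP-1 transcription was assessed with a beta-lactamase reporter in ME-180 cells. Compound and EC50 EGF were co-incubated 5 hours at 37 °C before 2.5-hour CCF4 loading at room temperature and dual-emission reading.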

The target in experiment [2] is Cytochrome P450 1A2 (Homo sapiens) (UniProt P05177). The experiment can be described thus: p450-cyp1a2 (AID 410; calls by dose curve; further: potency means the concentration at half of the fitted maximal effect). In a few lines:
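Luminescent readout of luciferin formed from Luciferin-ME by human CYP1A2; data normalized against complete inhibition by 57 uM furafylline. Enzyme 20nM, substrate 100uM at Km, 100mM KPO4 buffer, 60 min reaction at room temperature.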

Experiment [3] in a line: Stat Signaling Pathway (AID 446; active means well fitted curve in either direction with a large enough effect, not every such curve was filed as active;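 further: ME-180 cervical cancer cells given 40 pM IL-6 alongside compound; SIE-controlled beta-lactamase reporter measured as 460/530 nm FRET emission ratio; on the % scale 0 is the no-effect control and ±100 the full control effect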). The following applies: ME-180 SIE beta-lactamase reporter, IL-6 stimulated, 5 h; at 7.69 µM (top of the series) unless noted. In a few lines: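 ME-180 SIE-bla cells; overnight plating; cpd + IL-6 40 pM, 5 h, 37 C; LiveBLAzer 2.5 h RT; 460/530 nm emission ratio. Normalized to 300 pM IL-6 and 125 nM JAK inhibitor controls.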
Experiment [4] addresses Glucocorticoid receptor (Homo sapiens) (UniProt P04150). Put plainly: GR-GFP Redistribution (AID 450;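 active means compounds whose dose series gives a full or clear partial fitted curve of increased nuclear translocation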; further: potency means the concentration at half of the fitted maximal effect). The following applies: U2OS GR-GFP nuclear translocation, laser cytometry, 2 h.
Experiment [5] has as its target Mitogen-activated protein kinase 10 (Mus musculus) (UniProt Q61831). Put plainly: JNK3 AlphaScreen Assay (AID 530; active means well fitted curve in either direction with a large enough effect, not every such curve was filed as active;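 further: kinase came from lysate of stimulated human HepG2 cells; signal reports phosphorylation of biotinylated GST-cJun 1-79 at Ser73 with 10 µM ATP; on the % scale 0 is the no-effect control and ±100 the full control effect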). In a few lines:
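Compound titrations were preincubated 15 minutes at room temperature with substrate, antibody and pre-activated JNK3-containing HepG2 lysate. Reactions were started with 10 uM ATP and stopped with EDTA-containing bead buffer for AlphaScreen detection.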
For orientation: Bead proximity is the source of the signal in Alpha formats.

Experiment [6] deals with 3',5'-cyclic-AMP phosphodiesterase 4B (Homo sapiens) (UniProt Q07343). Put plainly: qHTS Assay for Inhibitors of PDE-IV (AID 607; active means well fitted activation curve with a large enough effect in the main read-out, with a control signal flat, not every such curve was filed as active; further: % of control where 0% means no effect). In a few lines:
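ACTOne HEK293 cells carry a modified cAMP-gated CNG channel and express endogenous PDE4; plated 1000 cells/well, compounds up to 22.9 uM final. Membrane-potential dye fluorescence (ex 535/em 590) was read; parental cells received 10 uM forskolin + 100 uM RO 20-1724.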
For orientation: Quantitative high-throughput screening tests each substance at several concentrations.

Experiment [7] can be described thus: NFAT Signaling Pathway (AID 444; active means well fitted curve in either direction with a large enough effect, not every such curve was filed as active;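 further: carbachol stimulus at about its EC50 of 1 µM final; on the % scale 0 is the no-effect control and ±100 the full control effect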). The following applies: Jurkat NFAT-bla M1, carbachol, beta-lactamase ratio, 5 h; at 7.69 µM (top of the series) unless noted. In a few lines: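 Read-out: CCF4 FRET ratio (460 nm/530 nm) after 1 h RT dye loading, used for %activity and AC50 from titration series. Cells: Jurkat NFAT-β-lactamase/M1 line, treated with compound plus 1 uM carbachol for 5 h, 37 °C.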

Experiment [8] concerns the target Glucocorticoid receptor (Homo sapiens) (UniProt P04150). Put plainly: GR-EFC Redistribution (AID 451; calls by dose curve; further: potency means the concentration at half of the fitted maximal effect). As to conditions: CHO-K1 GR-EFC translocation, beta-gal luminescence, 2 h. In a few lines:
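Translocation of GR-ED fusion to nuclear EA restores b-gal, read by luminescence after 1 h room-temperature detection. Engineered CHO-K1 biosensor cells, 1,000/well, exposed 2 h at 37 C to titrations up to 46 uM final.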

Experiment [9] is described as follows: qHTS Assay for Identification of Small Molecule Agonists for Thrombopoietin (TPO) Signaling Pathway (AID 917). Further: on the % scale 0 is the no-effect control and ±100 the full control effect. In a few lines: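 Luminescence from a Glycoprotein IIb promoter–driven luciferase reporter served as read-out in murine Ba/F3 cells carrying the human TPO receptor. Cells, deprived of IL-3 overnight, received compounds with 26 pM TPO and were incubated 24 hrs at 37 C.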

The target of experiment [10] is Muscarinic acetylcholine receptor M1 (Rattus norvegicus) (UniProt P08482). The experiment can be described thus: qHTS Assay for Antagonists of Acetylcholine Muscarinic M1 Receptor: Measurement of IP-One Response (AID 944). Further: nearly all actives have a fitted effect of over 75% in size. In a few lines:
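M1-CHO (rat), 2000 cells/well, overnight recovery; cpd 10 min; carbachol EC80 (200 nM), 30 min, HEPES buffer + 50 mM LiCl pH 7.4; IP-One HTRF, Ex 337, Em 620/665 nm.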

Experiment [11] has as its target Pyruvate kinase (Leishmania mexicana) (UniProt Q27686). Put plainly: qHTS Validation Assay for Inhibitors of Leishmania Mexicana Pyruvate Kinase (AID 945).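 Further: 0% = DMSO only neutral control wells.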 In a few lines: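 The enzyme is a highly purified E451W mutant of LmPYK used at 0.2 nM. It converts 0.5 mM PEP and 0.1 mM ADP over 1 h at room temperature; product ATP is quantified by luciferase luminescence relative to DMSO controls.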

The target in experiment [12] is Alpha-galactosidase A (Homo sapiens) (UniProt P06280). The experiment can be described thus: Counterscreen for Glucocerebrosidase Inhibitors: qHTS Assay for Human alpha-Galactosidase at pH 4.5 (AID 992). Further: 0% is about no effect. In a few lines: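 Enzyme at 2 nM final was combined with compound (0.7 nM to 77 uM) and 80 uM 4-methylumbelliferyl alpha-D-galactopyranoside in 50 mM citric acid, 0.005% Tween-20, pH 4.5. After 20 min at room temperature, fluorescence was read (Ex 365/Em 440 nm); AC50 came from Hill fits.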
In general terms: Counterscreens check selectivity or assay interference.

Experiment [13] addresses alpha-glucosidase (Oryza sativa, rice) (UniProt Q653V4). The experiment can be described thus: Counterscreen for Glucocerebrosidase Inhibitors: qHTS Assay for Rice alpha-Glucosidase at pH 5.0 (AID 997).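 Further: 0% = full activity with enzyme and -100% = basal without enzyme.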 In a few lines: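 Rice alpha-glucosidase (4 nM final) with 400 uM 4-methylumbelliferyl-alpha-D-glucopyranoside in citrate buffer pH 5.0, 20 min at room temperature, stopped at pH 10; fluorescence 365/440 nm, compounds 0.7 nM–77 uM, AC50 from Hill fits.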

The target in experiment [14] is Guanine nucleotide-binding protein G(i) subunit alpha-1 (Homo sapiens) (UniProt P63096). The experiment can be described thus: qHTS Assay for Inhibitors of RGS12 GoLoco Motif Activity (Green Fluorophore) (AID 879).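 Further: 0% = labeled peptide with Gαi1 and full inhibition = labeled peptide alone without protein; negative values mean loss of peptide binding seen as reduced polarization.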 In a few lines: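 Fluorescence polarization assay: 50 nM Gαi1 with 10 nM FITC-labeled RGS12 GoLoco peptide in 10 mM Tris pH 7.5, 150 mM NaCl, 0.1 mM GDP, 0.05% NP40, 10 min at room temperature with compound.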

Experiment [15] can be described thus: qHTS Assay for Identification of Small Molecule Antagonists for NFkB Signaling Pathway (AID 895; active means well fitted inhibition curve with a large enough effect in the signal ratio, with a control signal flat, not every such curve was filed as active; the % refers to the signal ratio; further: on the % scale 0 is the no-effect control and ±100 the full control effect). In a few lines: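 Beta-lactamase reporter read-out (460 and 530 nm emission ratio, 405 nm excitation, 2 hrs substrate loading RT) after 5 hr stimulation with 10 pM TNF alpha in compound-treated NFkB-bla ME-180 cells in low-serum medium.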
Experiment [16] addresses Muscarinic acetylcholine receptor M1 (Rattus norvegicus) (UniProt P08482). The experiment can be described thus: qHTS Assay for Antagonists of Acetylcholine Muscarinic M1 Receptor: Kinetic Measurement of Intracellular Calcium Response (AID 943).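 Further: Fluo-4 calcium signal as peak divided by basal fluorescence over 4 min; nearly all actives have a fitted effect of over 75% in size.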 In a few lines: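 Rat M1-CHO cells, 2000/well, overnight → Fluo-4 no-wash dye with probenecid, 1 h 37C → compound 10 min, room temp → basal read 6 s → carbachol EC80 (100 nM) → 4 min kinetic read; peak/basal.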

Experiment [17] deals with Cytochrome P450 2C9 (Homo sapiens) (UniProt P11712). Put plainly: qHTS Assay for Inhibitors and Substrates of Cytochrome P450 2C9 (AID 883). Further: nearly all actives have a fitted effect of over 60% in size. Further: potency means the concentration at half of the fitted maximal effect. In a few lines:
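Inhibition of CYP2C9 is scored as loss of luminescence, with 57uM sulphaphenazole defining 100% inhibition. Substrate Luciferin-H is used at 100uM, equal to its KM; enzyme at 10nM in 25mM KPO4, 60 min at 37C with NADPH regeneration.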

In experiment [18] the target is Cytochrome P450 3A4 (Homo sapiens) (UniProt P08684). Put plainly: qHTS Assay for Activators of Cytochrome P450 3A4 (AID 885). Further: nearly all actives have a fitted effect of over 65% in size. In a few lines:
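20nM CYP3A4 + 25uM Luciferin-PPXE (=KM), 200mM KPO4; cpd 10 min RT; NADPH regen, 60 min RT; stop w/ detection buffer, 20 min; luminescence. Normalized to 57 uM ketoconazole.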

The target in experiment [19] is Cytochrome P450 2C19 (Homo sapiens) (UniProt P33261). The experiment can be described thus: qHTS Assay for Inhibitors and Substrates of Cytochrome P450 2C19 (AID 899). Further: potency means the concentration at half of the fitted maximal effect; nearly all actives have a fitted effect of over 60% in size. In a few lines: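 5nM enzyme + 10uM Luciferin-H EGE (=KM), 50mM KPO4; cpd pin-transferred, 10 min 37C; NADPH regen, 60 min 37C; stopped w/ luciferin detection reagent, 20 min; luminescence. Normalized to 57uM ketoconazole (AC100).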
Cytochrome P450 2C19 (Homo sapiens), sequence (P33261 whole entry, looked up): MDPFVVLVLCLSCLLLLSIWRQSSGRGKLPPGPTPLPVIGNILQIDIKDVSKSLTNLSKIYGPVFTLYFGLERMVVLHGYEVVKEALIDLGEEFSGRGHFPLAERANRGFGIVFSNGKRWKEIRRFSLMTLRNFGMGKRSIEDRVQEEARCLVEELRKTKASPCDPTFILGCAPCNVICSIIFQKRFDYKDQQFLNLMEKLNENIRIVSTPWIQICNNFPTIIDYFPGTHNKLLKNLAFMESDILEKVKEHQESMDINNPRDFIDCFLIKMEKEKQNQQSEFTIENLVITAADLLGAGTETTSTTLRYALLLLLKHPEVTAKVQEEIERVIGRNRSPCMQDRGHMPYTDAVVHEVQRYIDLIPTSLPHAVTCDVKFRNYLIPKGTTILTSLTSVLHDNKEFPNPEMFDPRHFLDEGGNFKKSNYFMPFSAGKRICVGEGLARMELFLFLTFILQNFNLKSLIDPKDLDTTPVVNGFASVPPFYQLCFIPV

3',5'-cyclic-AMP phosphodiesterase 4B (Homo sapiens), sequence (Q07343 whole entry, looked up): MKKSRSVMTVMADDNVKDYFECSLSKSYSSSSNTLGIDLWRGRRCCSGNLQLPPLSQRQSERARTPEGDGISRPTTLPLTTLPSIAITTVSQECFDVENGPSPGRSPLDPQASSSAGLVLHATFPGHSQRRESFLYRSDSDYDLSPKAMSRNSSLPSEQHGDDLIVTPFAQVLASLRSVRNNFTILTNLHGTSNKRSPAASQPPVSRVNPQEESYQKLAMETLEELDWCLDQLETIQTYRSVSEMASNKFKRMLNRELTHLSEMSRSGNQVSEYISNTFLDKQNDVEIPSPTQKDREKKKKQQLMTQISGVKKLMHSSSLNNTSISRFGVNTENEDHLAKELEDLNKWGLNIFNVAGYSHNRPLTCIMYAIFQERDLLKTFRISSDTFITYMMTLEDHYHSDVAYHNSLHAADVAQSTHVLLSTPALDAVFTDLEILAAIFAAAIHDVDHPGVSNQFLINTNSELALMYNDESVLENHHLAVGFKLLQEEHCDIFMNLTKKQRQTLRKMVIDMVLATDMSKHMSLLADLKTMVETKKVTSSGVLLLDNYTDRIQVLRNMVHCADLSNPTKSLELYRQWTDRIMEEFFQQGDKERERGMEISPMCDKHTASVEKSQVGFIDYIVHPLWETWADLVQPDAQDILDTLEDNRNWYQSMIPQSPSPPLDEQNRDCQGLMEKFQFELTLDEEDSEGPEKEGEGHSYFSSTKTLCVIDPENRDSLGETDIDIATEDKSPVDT
Muscarinic acetylcholine receptor M1 (Rattus norvegicus), sequence (P08482 whole entry, looked up): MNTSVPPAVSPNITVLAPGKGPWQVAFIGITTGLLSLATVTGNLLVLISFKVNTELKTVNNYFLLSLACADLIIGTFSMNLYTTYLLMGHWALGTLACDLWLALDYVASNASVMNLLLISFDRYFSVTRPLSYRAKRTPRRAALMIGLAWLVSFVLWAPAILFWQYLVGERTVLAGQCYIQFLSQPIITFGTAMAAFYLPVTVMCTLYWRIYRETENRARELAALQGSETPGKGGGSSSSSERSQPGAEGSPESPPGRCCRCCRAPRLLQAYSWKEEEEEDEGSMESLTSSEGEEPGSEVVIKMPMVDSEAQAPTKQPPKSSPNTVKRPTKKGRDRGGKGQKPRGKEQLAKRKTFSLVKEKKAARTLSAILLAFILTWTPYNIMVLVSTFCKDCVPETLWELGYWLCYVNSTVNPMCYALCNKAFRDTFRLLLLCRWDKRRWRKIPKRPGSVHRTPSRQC
Pyruvate kinase (Leishmania mexicana), sequence (Q27686 2-499 E452W): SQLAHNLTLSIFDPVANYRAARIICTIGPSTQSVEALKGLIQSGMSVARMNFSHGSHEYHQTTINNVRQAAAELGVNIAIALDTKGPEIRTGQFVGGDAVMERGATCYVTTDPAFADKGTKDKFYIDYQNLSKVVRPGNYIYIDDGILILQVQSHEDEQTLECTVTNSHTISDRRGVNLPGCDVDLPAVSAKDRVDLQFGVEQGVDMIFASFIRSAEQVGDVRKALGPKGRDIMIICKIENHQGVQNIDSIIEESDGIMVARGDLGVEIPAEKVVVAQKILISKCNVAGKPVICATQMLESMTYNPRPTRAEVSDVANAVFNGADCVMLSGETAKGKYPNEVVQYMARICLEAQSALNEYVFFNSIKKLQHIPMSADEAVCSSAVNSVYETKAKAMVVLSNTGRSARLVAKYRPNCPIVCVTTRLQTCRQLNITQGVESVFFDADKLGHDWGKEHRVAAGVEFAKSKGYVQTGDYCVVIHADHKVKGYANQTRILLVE
Alpha-galactosidase A (Homo sapiens), sequence (P06280 whole entry, looked up): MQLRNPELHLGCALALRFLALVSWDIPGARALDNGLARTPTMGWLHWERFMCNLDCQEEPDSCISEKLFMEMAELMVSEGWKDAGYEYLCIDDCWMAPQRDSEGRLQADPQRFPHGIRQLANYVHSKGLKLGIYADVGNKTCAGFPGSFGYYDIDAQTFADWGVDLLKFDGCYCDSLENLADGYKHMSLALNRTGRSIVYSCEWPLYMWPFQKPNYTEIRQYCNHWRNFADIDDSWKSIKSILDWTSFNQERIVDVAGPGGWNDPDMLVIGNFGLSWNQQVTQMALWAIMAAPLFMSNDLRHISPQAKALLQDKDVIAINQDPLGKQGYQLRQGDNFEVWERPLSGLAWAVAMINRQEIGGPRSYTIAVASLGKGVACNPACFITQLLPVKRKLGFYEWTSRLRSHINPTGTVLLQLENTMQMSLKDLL
Glucocorticoid receptor (Homo sapiens), sequence (P04150 whole entry, looked up, the tested form may be a part): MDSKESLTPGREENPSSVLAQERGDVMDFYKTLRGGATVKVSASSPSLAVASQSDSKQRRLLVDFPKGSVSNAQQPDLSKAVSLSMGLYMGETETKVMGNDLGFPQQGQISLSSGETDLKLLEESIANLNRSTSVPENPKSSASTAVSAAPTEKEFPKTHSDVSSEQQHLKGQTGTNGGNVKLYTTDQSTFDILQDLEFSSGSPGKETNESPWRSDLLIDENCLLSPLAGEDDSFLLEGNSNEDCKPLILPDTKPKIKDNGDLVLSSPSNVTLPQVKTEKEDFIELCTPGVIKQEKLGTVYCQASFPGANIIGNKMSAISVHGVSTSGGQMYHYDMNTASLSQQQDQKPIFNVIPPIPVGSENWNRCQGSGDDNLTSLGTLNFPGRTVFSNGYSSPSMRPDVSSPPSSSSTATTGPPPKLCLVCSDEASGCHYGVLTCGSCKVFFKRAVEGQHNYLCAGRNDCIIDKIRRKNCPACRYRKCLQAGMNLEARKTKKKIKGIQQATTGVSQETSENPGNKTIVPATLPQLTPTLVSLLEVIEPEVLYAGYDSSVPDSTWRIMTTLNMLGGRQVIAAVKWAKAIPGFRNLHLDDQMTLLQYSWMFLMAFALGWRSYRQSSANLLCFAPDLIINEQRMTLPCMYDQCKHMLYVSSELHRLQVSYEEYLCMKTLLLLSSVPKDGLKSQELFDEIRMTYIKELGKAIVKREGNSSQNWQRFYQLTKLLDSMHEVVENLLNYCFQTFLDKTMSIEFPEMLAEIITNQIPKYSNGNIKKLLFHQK
Cytochrome P450 2C9 (Homo sapiens), sequence (P11712 whole entry, looked up): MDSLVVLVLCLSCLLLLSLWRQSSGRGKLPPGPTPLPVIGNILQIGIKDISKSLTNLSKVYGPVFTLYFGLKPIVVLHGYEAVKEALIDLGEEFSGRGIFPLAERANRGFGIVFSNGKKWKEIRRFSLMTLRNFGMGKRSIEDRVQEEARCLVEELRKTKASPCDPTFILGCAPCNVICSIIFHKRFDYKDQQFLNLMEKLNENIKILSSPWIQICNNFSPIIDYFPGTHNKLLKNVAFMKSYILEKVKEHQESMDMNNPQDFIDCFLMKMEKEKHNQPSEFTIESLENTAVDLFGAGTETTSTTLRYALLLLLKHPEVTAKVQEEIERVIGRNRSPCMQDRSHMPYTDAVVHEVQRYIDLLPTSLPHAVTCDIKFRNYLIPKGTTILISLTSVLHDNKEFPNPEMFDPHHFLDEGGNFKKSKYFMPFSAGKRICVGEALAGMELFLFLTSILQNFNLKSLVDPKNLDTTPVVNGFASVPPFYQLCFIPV
Guanine nucleotide-binding protein G(i) subunit alpha-1 (Homo sapiens), sequence (P63096 whole entry, looked up): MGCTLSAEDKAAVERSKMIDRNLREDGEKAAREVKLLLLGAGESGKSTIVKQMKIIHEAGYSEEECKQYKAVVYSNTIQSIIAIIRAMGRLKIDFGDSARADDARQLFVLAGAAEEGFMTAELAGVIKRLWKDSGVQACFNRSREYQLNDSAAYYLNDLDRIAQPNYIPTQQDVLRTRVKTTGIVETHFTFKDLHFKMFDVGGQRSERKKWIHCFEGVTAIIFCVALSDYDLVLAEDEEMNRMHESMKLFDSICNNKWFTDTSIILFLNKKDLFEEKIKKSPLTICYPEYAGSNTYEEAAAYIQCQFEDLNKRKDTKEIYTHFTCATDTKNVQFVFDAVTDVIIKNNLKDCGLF
Cytochrome P450 1A2 (Homo sapiens), sequence (P05177 whole entry, looked up): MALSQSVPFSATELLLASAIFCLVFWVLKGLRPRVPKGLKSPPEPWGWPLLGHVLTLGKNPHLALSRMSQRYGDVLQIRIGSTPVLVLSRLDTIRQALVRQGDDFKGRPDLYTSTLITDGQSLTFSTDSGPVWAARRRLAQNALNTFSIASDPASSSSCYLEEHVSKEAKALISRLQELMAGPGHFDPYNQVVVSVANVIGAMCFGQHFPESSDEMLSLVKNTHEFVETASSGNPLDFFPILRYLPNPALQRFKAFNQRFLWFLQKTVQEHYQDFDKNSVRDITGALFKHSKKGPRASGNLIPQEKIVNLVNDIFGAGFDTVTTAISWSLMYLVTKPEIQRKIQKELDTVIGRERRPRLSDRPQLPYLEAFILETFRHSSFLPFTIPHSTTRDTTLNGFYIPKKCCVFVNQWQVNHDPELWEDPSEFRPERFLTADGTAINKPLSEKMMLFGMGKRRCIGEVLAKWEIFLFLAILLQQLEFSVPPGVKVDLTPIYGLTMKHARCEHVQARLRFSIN

Consider `NS(=O)(=O)c1ccc(N=Nc2nc3[nH]cnc(=S)c3[nH]2)cc1`, for which, in experiment [1], the activity change, negative = inhibition was 2.31%. For the same compound, the Potency in [2] was 6.31 µM (active); in experiment [4], above 46 µM. Moreover, the activity, negative = inhibition in [3] was 14.2%. Also, the Potency result in experiment [5] and in [6] was “inactive” each time.
Consider `COc1ccc(CCN(C)CCC[C@@](C#N)(c2cc(OC)c(OC)c(OC)c2)C(C)C)cc1OC`, for which the activity change, negative = inhibition in experiment [1] was 2.08% [at 38 µM]; in experiment [7], -29.4% [at 38 µM]. In [3], the activity, negative = inhibition is -12.4% [at 38 µM]. In addition, the Potency in experiment [4] and in [8] was above 46 µM in each case. Moreover, the compound was called inactive in experiment [9], in [11] and in [12]. Moreover, the Potency entry in experiment [10] and in experiment [13] was “inactive” in each case.
Regarding `Nc1nc(Cl)nc2c1ncn2[C@@H]1O[C@@H](COP(=O)(O)OP(=O)(O)OP(=O)(O)O)[C@@H](O)[C@H]1O`, the activity change, negative = inhibition in experiment [1] is 18.9% [at 38 µM]; in experiment [7], 9.46% [at 38 µM]. Besides, the Potency in experiment [4] and in experiment [8] was above 46 µM in each case. The Potency result in [5], in experiment [6], in [15], in experiment [16], in experiment [10] and in experiment [13] was “inactive” each time. The compound was called inactive in [14], in [11] and in experiment [12].
Consider `CC(C)(CCc1nc2ccccc2[nH]1)C(=O)O`, for which the activity change, negative = inhibition in experiment [1] is -7.34%; in experiment [7], 6.77%. For the same compound, in [3], the activity, negative = inhibition is 1.19%. The Potency in [4] is above 46 µM; in [8], above 9.22 µM. The Potency result in experiment [6] and in [17] was “inactive” each time.
In the case of `COc1ccccc1OC[C@H](O)CN1CCN(CC(=O)Nc2c(C)cccc2C)CC1`, the activity change, negative = inhibition was -8.83% [at 38 µM] in experiment [1] and 12.3% [at 38 µM] in experiment [7]. Besides, the Potency in experiment [4] and in [8] was above 46 µM throughout. For the same compound, the Potency result in [5], in experiment [6], in experiment [16], in experiment [10] and in experiment [13] was “inactive” each time. The call in [14], in experiment [9], in experiment [11] and in [12] was inactive.
As for `CCC(=O)[C@@H](c1ccccc1)c1ccccn1`, the activity change, negative = inhibition in experiment [1] was 10.3%; in experiment [7], -5.51%. Further, the activity, negative = inhibition in experiment [3] was 0.735%. Also, the results for the Potency in [4] and in experiment [8] were above 46 µM and above 9.22 µM, respectively. Further, the Potency entry in experiment [5] and in experiment [6] was “inactive” in each case.
Consider `ClC(=Nc1cccc2ccccc12)N(c1ccccc1)c1ccccc1`, for which the Potency in [2] was 1 µM (active); in experiment [4], above 46 µM; in experiment [8], above 9.22 µM; in experiment [17], 3.16 µM (active); in [19], 2.51 µM (active). The activity change, negative = inhibition in experiment [7] was -2.09%. For the same compound, the Potency entry in experiment [5], in [6] and in experiment [18] was “inactive” throughout.
